Source: PubChem BioAssay (ICCB-Longwood Screening Facility, Harvard Medical School)
Many of the other results were omitted from the sample, so hits are more common in it than they were.
Vaccinia pol inh: vaccinia E9 polymerase processive synthesis inhibitors, primary screen, biochemical, absorbance; hit rate 0.94% among 46,000; in vitro processive DNA synthesis, absorbance read-out; active compounds read low; normalized absorbance, % (concentration not given with the values); in the data active means normalized absorbance mostly below about 85%, no sharp cut-off; inactive means mostly above about 86%
Active calls of the source: *.

SMILES	Vaccinia pol inh
O=C(NCCN1CCN(c2nccc(C(F)(F)F)n2)CC1)NC1CCCCC1	103.6
Cc1c(C(=O)O)oc2ccccc12	100.3
CC(=O)Nc1cccc(-c2nc3ccccc3[nH]2)c1	89.5
CC(C(=O)O)N1Cc2ccccc2C1=O (stereo not given)	107.6
COc1cc2cc3c4c(cc(OC)c(OC)c4c2cc1OC)CCN3C	65.7*
CCN1/C(=c2/sc3nc4ccccc4n3c2=O)Sc2ccc(OC)cc21	99.2
O=C(c1[nH]c2ccccc2c1Sc1ccc(Cl)cc1)N1CCCC1	97.0
COc1ccc(C2SCCN2S(C)(=O)=O)cc1Br (stereo not given)	102.6
c1ccc(C2CCCC(c3ccccc3)S2)cc1 (stereo not given)	100.4
CCCNC(=O)CCn1c(=O)c2cccn2c2cccnc21	107.6
Cc1ccc(/C=C2\N=C(c3ccccc3)OC2=O)o1	99.0
Cc1ccc(Sc2cnc3ccccc3n2)cc1	118.7
Cc1ccc2nc(Cl)c3cc(C(=O)N(CCN(C)C)Cc4ccco4)sc3c2c1	52.7*
O=C(Nc1nnc(-c2ccccc2)o1)c1sc2ccccc2c1Cl	83.3
CC(=O)N[C@@H](CC(C)C)C(=O)N[C@@H](CC(C)C)C(=O)N[C@H](C=O)CCCN=C(N)N	99.9
Cc1sc2ncnc(N(C)C)c2c1C	104.0
CS[C@H](C)[C@H](OC(C)=O)C(=O)N(C)CCN(C)C (tested in a mixture with another compound)	15.1*
CCc1ccc(CN(Cc2cn[nH]c2-c2ccc(OC)cc2)C(=O)Nc2ccc3c(c2)OCCO3)cc1	97.1
Cc1c2c(cc3c4c(c(=O)oc13)CCCC4)CN(CCc1ccc(F)cc1)CO2	105.9
Cc1ccc2oc(-c3ccccc3)c(C(=O)O)c(=O)c2c1	87.4
O=c1c2ccccc2nc(SCc2ccccc2F)n1CCc1ccccc1	99.9
COc1ccc2nc(N=C(N)N)nc(C)c2c1	36.5*
CCN1/C(=C/c2scc[n+]2C)C=C(C)c2cc(OC)c3ccccc3c21	27.0*
Cc1nc2ccccn2c1-c1ccnc(=S)[nH]1	97.6
CCOc1ccc(CCNC(=O)C2CCN(S(C)(=O)=O)CC2)cc1OCC	110.0
SMILES	Vaccinia pol inh
Cc1nnc2c(N3CCCC3)nc3ccccc3n12	93.9
Cc1ccc(C=Nc2c(F)cccc2F)o1	102.8
C[n+]1cc(-c2ccc3ccccc3n2)cc2ccccc21	84.8*
CCc1cc(C(=O)Cc2ccc3ccccc3n2)c(O)cc1OC	106.0
CS(=O)(=O)NCC(O)Cn1c2ccccc2c2ccccc21 (stereo not given)	106.8
Cn1c(O)c(C=Nc2ccccc2)oc1=S	99.6
Cn1c(C(=O)NCCc2ccc(Cl)cc2)cc2c(=O)n(C)c3ccccc3c21	100.0
COc1ccc2oc(=O)c(-c3cnc(C)s3)cc2c1	100.8
COc1cccc(C(=O)Nc2ccc3oc(-c4cccc(I)c4)nc3c2)c1	99.9
Nc1ccc(Br)cc1C(NCC(=O)O)c1ccccc1 (stereo not given)	89.1
O=C(Nc1ccccc1)Nc1ccc(Br)cc1	100.4
CCCC(=O)Nc1nnc(-c2ccc(Cl)cc2)o1	102.5
Cc1ccc(C(=O)OCc2ccc(C#N)cc2)s1	104.2
O=C(O)c1ccc(-c2ccc(/C=C3\Sc4ccccc4C3=O)o2)cc1	99.7
CCOC(=O)CN1C(=O)/C(=C/c2ccccc2)SC1=S	81.5*
CC(CC(=O)N1CCc2ccccc2C1)CC1=NS(=O)(=O)c2ccccc2N1 (stereo not given)	100.5
Cc1sc[n+](Cc2ccccc2)c1C	100.5
COc1ccc(-c2ccc3ccccc3n2)cc1OC	100.8
O=C(c1ccccc1)c1ccccc1Br	80.2
CCCc1c(C)c2ccc(OCC(=O)O)cc2oc1=O	100.1
CCN1CCN(C(c2cccs2)C(C)NC(=O)c2ccncc2)CC1 (stereo not given)	99.5
CCOC(=O)c1c(NC(=O)/C=C\C(=O)O)sc(C)c1-c1ccccc1	62.9*
CC(NC(=O)c1cnn2c(C(F)(F)F)cc(-c3cccs3)nc12)c1ccccc1 (stereo not given)	90.4
CCN(c1ccccc1)S(=O)(=O)c1ccc2c(c1)OCCN2C(C)=O	88.7
N#Cc1cccn1Cc1ccccc1Cl	103.1
SMILES	Vaccinia pol inh
CN=C1SC(CC(=O)Nc2cccc(C(=O)O)c2)C(=O)N1C (stereo not given)	98.9
C(=NCc1ccccc1)c1cn(-c2ccccc2)nc1-c1cccnc1	98.2
CC1=C(C(=O)Nc2ccccc2)C(c2ccccn2)C(C(=O)Nc2ccccc2)=C(C)N1	100.6
N#CC1=C(SCC(=O)c2ccc(F)cc2)NC2(CCCC2)C(C#N)C1=O (stereo not given)	97.4
O=C1C=CC(=O)c2c(O)cccc21	74.4*
Fc1ccc(C2Nc3ccc(OC(F)(F)F)cc3C3C=CCC32)cc1 (stereo not given)	96.6
O=C(O)C1CNC(=O)N1C(=O)OCc1ccccc1 (stereo not given)	108.8
